Assay results reported in PubChem BioAssay AID1159580 (chemical genetic matrix, 2015).
Hit rate of the full screen: of about 5,500 compounds, about 2,000 (36%) were called active. Not shown: some 18% with an inconclusive outcome. No stated cut-off is given here; in the data, active means normalized growth mostly below about 0.91 (no sharp cut-off); inconclusive means no clear call, values can overlap the other calls; inactive means mostly above about 0.92. Some of the results follow.

Assay: chemical genetic growth profiling, strain panel (AID 1159580);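 further: tested at 20 µM; growth read once vehicle control cultures reached saturation at 30 °C; 1 = growth at the plate median or of vehicle wells; lower values mean less growth of the strain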
Details: S. cerevisiae deletion strains, growth OD

Measured: normalized growth

COc1ccc(/C=C/c2cc(O)cc(O[C@@H]3O[C@H](CO)[C@@H](O)[C@H](O)[C@H]3O)c2)cc1
inactive: locus YBR021W, strain FUR4, active compounds read low 1.02 | locus YBR229C, strain ROT2, active compounds read low 0.955 | locus YCL029C, strain bik1, active compounds read low 0.984 | locus YDL035C, strain GPR1, active compounds read low 0.972 | locus YDL074C, strain BRE1, active compounds read low 1.02 | locus YDL101C, strain DUN1, active compounds read low 1 | locus YDL134C, strain PPH21, active compounds read low 1 | locus YDL185W, strain tfp1, active compounds read low 0.974 | locus YDL192W, strain arf1, active compounds read low 0.994 | locus YDR101C, strain arx1, active compounds read low 1.01 | locus YDR150W, strain NUM1, active compounds read low 0.997 | locus YDR162C, strain NBP2, active compounds read low 0.977 | locus YDR318W, strain mcm21, active compounds read low 0.986 | locus YDR388W, active compounds read low 1 | locus YDR502C, strain sam2, active compounds read low 0.998 | locus YEL061C, strain CIN8, active compounds read low 0.994 | locus YER110C, active compounds read low 0.987 | locus YER155C, strain BEM2, active compounds read low 1.02 | locus YER167W, strain BCK2, active compounds read low 0.978 | locus YGL078C, strain dbp3, active compounds read low 0.987 | locus YGL086W, strain mad1, active compounds read low 1.02 | locus YGL248W, strain PDE1, active compounds read low 0.989 | locus YGR135W, strain pre9, active compounds read low 0.994 | locus YGR252W, strain gcn5, active compounds read low 0.964 | locus YHR030C, strain SLT2, active compounds read low 1 | locus YHR079C, strain IRE1 (second series), active compounds read low 0.995 | locus YHR094C, strain hxt1, active compounds read low 0.989 | locus YHR129C, strain ARP1, active compounds read low 0.994 | locus YHR200W, strain rpn10, active compounds read low 0.983 | locus YIL066C, strain RNR3, active compounds read low 0.968 | locus YIL073C, strain SPO22, active compounds read low 1.01 | locus YIL125W, strain kgd1, active compounds read low 0.985 | locus YIR030C, strain dcg1, active compounds read low 0.997 | locus YJL095W, strain BCK1, active compounds read low 1.04 | locus YJL134W, strain LCB3, active compounds read low 0.994 | locus YJL168C, strain set2, active compounds read low 0.998 | locus YJL187C, strain SWE1 (second series), active compounds read low 1.01 | locus YJR043C, strain POL32, active compounds read low 0.993 | locus YKL009W, strain mrt4, active compounds read low 1 | locus YKL068W, active compounds read low 0.979 | locus YKL085W, strain MDH1 (second series), active compounds read low 0.982 | locus YKL085W, strain MDH1, active compounds read low 0.982 | locus YKL190W, strain CNB1, active compounds read low 1.01 | locus YKR001C, strain vps1, active compounds read low 1.01 | locus YLR039C, strain RIC1, active compounds read low 0.99 | locus YLR058C, strain SHM2, active compounds read low 0.986 | locus YLR102C, strain apc9, active compounds read low 0.987 | locus YLR262C, strain YPT6, active compounds read low 0.961 | locus YLR268W, strain sec22, active compounds read low 1.03 | locus YLR330W, strain CHS5, active compounds read low 0.996 | locus YLR342W, strain FKS1 (second series), active compounds read low 0.995 | locus YLR371W, strain rom2, active compounds read low 0.978 | locus YLR418C, strain cdc73, active compounds read low 0.984 | locus YML016C, strain PPZ1, active compounds read low 0.992 | locus YML032C, strain rad52, active compounds read low 0.97 | locus YML124C, strain tub3, active compounds read low 0.987 | locus YMR078C, strain ctf18, active compounds read low 0.994 | locus YMR223W, strain ubp8, active compounds read low 0.985 | locus YMR307W, strain GAS1, active compounds read low 0.965 | locus YNL067W, strain RPL9B, active compounds read low 1.03 | locus YNL128W, strain TEP1, active compounds read low 1 | locus YNL233W, strain BNI4, active compounds read low 1.04 | locus YNL250W, strain rad50, active compounds read low 0.965 | locus YNL271C, strain bni1, active compounds read low 1 | locus YNL298W, strain CLA4, active compounds read low 1.01 | locus YNL307C, strain MCK1, active compounds read low 0.995 | locus YNL322C, strain KRE1, active compounds read low 0.984 | locus YNR052C, strain pop2, active compounds read low 1 | locus YOL006C, strain TOP1, active compounds read low 1.05 | locus YOL012C, strain htz1 1.36 | locus YOL147C, strain pex11, active compounds read low 0.988 | locus YOR061W, strain CKA2, active compounds read low 0.971 | locus YOR069W, strain VPS5, active compounds read low 0.993 | locus YOR136W, strain idh2, active compounds read low 0.992 | locus YOR144C, strain elg1, active compounds read low 0.985 | locus YOR184W, strain ser1, active compounds read low 0.979 | locus YOR316C, strain cot1, active compounds read low 0.999 | locus YPL055C, strain LGE1, active compounds read low 1.01 | locus YPR119W, strain clb2, active compounds read low 0.998 | locus YPR141C, strain kar3, active compounds read low 0.982 | locus YPR163C, strain tif3, active compounds read low 0.991 | locus YPR167C, strain met16, active compounds read low 0.992 | strain wtn01, active compounds read low 1.01
